High-throughput results deposited in PubChem BioAssay by National Center for Advancing Translational Sciences (NCATS).
Rows were chosen to be rich in hits. Some 19% of all compounds tested hit in one or more screens of this group.
DT40 TDP1 no CPT: qHTS for Inhibitors of human tyrosyl-DNA phosphodiesterase 1 (TDP1): qHTS in cells in absence of CPT. DT40 Tdp1-/- hTDP1 cells, no CPT, ATP luminescence, 48 h. Potency, µM (series often up to 46.2 µM), for the others: at the highest dose activity change, negative = growth inhibition, actives largely listed as inhibitors. 15% of 420,000 active; note: potency is the fitted concentration of half-maximal effect; % is set by controls: 0 for no effect and ±100 for the full control effect; nearly all actives have a fitted effect of over 55% in size
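Seeded 400 DT40-hTDP1 cells/well (vehicle DMSO, no 20 nM CPT); pinned compounds; ≥48 hr at 37 °C; CellTiter-Glo luminescence as viability measure.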
IL1B secr inh: blocks inflammasome-driven IL-1 beta release. THP-1 LPS/ATP IL-1B secretion, AlphaLISA, 16 h; stronger effect = lower value. 4.7% of 360,000 active. activity change, % at 57.5 µM; in the data active = activity change below about -50%; inconclusive = mostly about -30% to -49%; note: % is set by controls: 0 for no effect and ±100 for the full control effect
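THP-1 cells pretreated 1 hr with compounds (up to 57.5 uM final), then stimulated with LPS (250 ng/mL final) plus ATP (1.25 mM final); secreted IL-1B measured by AlphaLISA after 16 hr, decreased signal indicating inhibition.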
TDP1 cell CPT: DT40-hTDP1 cell growth loss with CPT. chicken DT40 Tdp1-/-;hTDP1 cells + 20 nM CPT, ATP luminescence, 48 h. 12% of 420,000 active. AID 686979. Potency, µM (highest dose often 46.2 µM), inactives show at the top dose activity change, negative = growth inhibition, most hits filed as inhibitors; note: potency is the fitted concentration of half-maximal effect; % is set by controls: 0 for no effect and ±100 for the full control effect; nearly all actives have a fitted effect of over 55% in size
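Chicken DT40 Tdp1-/- cells complemented with human TDP1, 400 cells/well, exposed to compounds plus 20 nM camptothecin for at least 48 h at 37 C; viability read as ATP content by CellTiter-Glo luminescence.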
HepG2 viability: HepG2 cytotoxicity, counter-screen for TGF-b inhibitors. HepG2 CAGA-GFP viability, ATP luminescence, 18 h. Potency, µM (titrated, usually from 46.1 µM), for inactives: at the highest dose activity change, negative = cytotoxicity, most hits filed as cytotoxic. AID 588856. 0.76% of 410,000 active; note: potency is the fitted concentration of half-maximal effect
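HepG2 CAGA-GFP cells (1000/well, DMEM with 1% FBS) received compound, then TGF-beta at 500 pg/mL final, and were incubated 18 hours at 37 degrees C. Viability was read by CellTiter-Glo luminescence. Media-only wells were set as complete cell-killing and DMSO as no toxicity.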
S-ASM inh: human S-ASM enzyme inhibition; placental ASM, HMU-PC fluorogenic substrate, 60 min; Potency, µM (top dose mostly 57.5 µM), inactives show top-dose activity change, negative = inhibition, hits mostly inhibitors; 0.006% of 340,000 active; note: potency is the fitted concentration of half-maximal effect
Target sequence (P17405 47-631 limits assumed): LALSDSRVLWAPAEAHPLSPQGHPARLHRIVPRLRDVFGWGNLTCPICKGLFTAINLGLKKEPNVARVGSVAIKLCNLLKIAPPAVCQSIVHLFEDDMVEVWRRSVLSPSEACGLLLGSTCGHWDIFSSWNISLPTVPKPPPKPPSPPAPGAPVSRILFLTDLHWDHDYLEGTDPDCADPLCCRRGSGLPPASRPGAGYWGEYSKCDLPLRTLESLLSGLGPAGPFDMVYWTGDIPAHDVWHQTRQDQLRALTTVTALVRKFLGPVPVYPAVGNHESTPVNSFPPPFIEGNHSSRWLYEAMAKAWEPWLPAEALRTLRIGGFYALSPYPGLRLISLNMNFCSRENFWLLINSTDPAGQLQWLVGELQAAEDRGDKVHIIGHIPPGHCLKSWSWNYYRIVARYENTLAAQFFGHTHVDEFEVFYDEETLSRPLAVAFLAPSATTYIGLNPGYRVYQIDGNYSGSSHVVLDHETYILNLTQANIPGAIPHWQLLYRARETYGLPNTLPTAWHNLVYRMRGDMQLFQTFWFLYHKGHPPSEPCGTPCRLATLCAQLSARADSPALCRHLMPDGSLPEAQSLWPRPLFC
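qHTS format. ASM enzyme prepared from human placenta hydrolyses the fluorogenic substrate HMU-PC0 (9 uM final) over 60 min at 37 °C after a 10 min compound preincubation.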
TGFb inhibitor: inhibitors of TGF-b signaling | HepG2 CAGA-GFP TGF-b/SMAD3 reporter, GFP fluorescence, 18 h; TGF-beta stimulated, 500 pg/mL final | Potency, µM (doses to about 46.1 µM), inactives show at the top dose activity, negative = inhibition, actives largely listed as inhibitors | 1.2% of 410,000 active | AID 588855; note: potency is the fitted concentration of half-maximal effect; % is set by controls: 0 for no effect and ±100 for the full control effect; nearly all actives have a fitted effect of over 65% in size
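Inhibition was scored as loss of TGF-beta-induced (500 pg/mL final, 18 hours, 37 degrees C) GFP in HEPG2 cells carrying a CAGA-GFP reporter, in DMEM with 1% FBS. Well GFP was summed per cell; Activity was normalised to unstimulated and stimulated DMSO wells, then concentration-response fitting.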
An asterisk follows results filed as active; ? = inconclusive; . = no result given. Unless noted, calls come from the whole dose curve; as a rule, active = well fitted curve in the direction sought with a large enough effect; inconclusive = small, poorly fitted or top-dose-only effect, or another doubt; inactive = no such curve, though single readings can be large; an effect the other way counts as inactive or inconclusive.

SMILES	DT40 TDP1 no CPT	IL1B secr inh	TDP1 cell CPT	HepG2 viability	S-ASM inh	TGFb inhibitor
CC(C)COc1ccc(CSCCNC(=S)Nc2ccccc2)cc1	15µM*	-9	?	-82%	-12%	?
C=CC(=O)O	-1%	.	-25%	.	.	.
CCn1c(=O)cc(OCC(=O)N2CCN(c3ccc(F)cc3)CC2)c2ccccc21	15µM*	0	23µM*	-11%	-3%	?
COc1cc(/C=N/NC(=O)c2ccc(CN3C(=O)c4cccc5cccc3c45)cc2)cc(OC)c1O	?	40	13µM*	-1%	-4%	?
COC(=O)c1cnc(Oc2ccc(NC(=O)NC(=O)c3c(F)cccc3F)cc2)cc1C(F)(F)F	?	35	-6%	17%	-2%	7%
COc1ccccc1OCc1ccc(C(=O)c2ccccc2)cc1	?	?	-15%	-6%	2%	-21%
O=C(N=Nc1c(O)[nH]c2ccccc12)c1cccc(S(=O)(=O)N2CCCCC2)c1	1%	32	-13%	3%	6%	6%
O=C1N(Cc2ccccc2)c2ccc(Cl)cc2C12OCCO2	-4%	-8	-8%	-11%	-2%	7%
COc1cccc(CNc2nc3cc(-c4ccccc4CO)sc3c(=O)n2C)c1	?	-10	18µM*	-20%	.	-10%
CCCn1c2ccccc2c2cnn(CC(=O)NC(CCSC)C(=O)OC)c(=O)c21 (stereo unspecified)	?	.	?	-23%	.	-6%
O=C1C=CC(=O)N1CCCCCCCCCCN1C(=O)C=CC1=O	1.3µM*	-87*	0.58µM*	-28%	1%	13µM*
COc1ccc(C2CC(=O)N(CC(=O)Nc3cccc(C)c3C)c3ccccc3S2)cc1OC (stereo unspecified)	.	.	.	-4%	.	-1%
Cc1cc(C)c2c(=O)cc(C(=O)NCCc3ccc(S(N)(=O)=O)cc3)oc2c1	-11%	.	5%	-10%	.	-3%
Cc1ccc(-c2nc(S(=O)(=O)c3ccccc3)c(SCC(=O)NCC3CCCO3)o2)cc1 (stereo unspecified)	23µM*	-25	?	5%	-3%	12%
CC(C)C(c1nnnn1C1CCCC1)N1c2ccccc2CC1C (stereo unspecified)	13µM*	-5	21µM*	-20%	3%	9%
O=C1/C(=C/c2cccnc2)CCc2c1[nH]c1ccccc21	?	-103*	18µM*	0%	-2%	-1%
O=C(NCc1ccc(Cl)nc1)c1csc(COCCO)n1	0%	36	1%	-1%	.	-4%
C=CCN1C(c2ccccc2)=CS/C1=C(/C#N)c1nnc(N2CCOCC2)n1-c1ccccc1	15µM*	-7	18µM*	-7%	-1%	4%
CCCCNS(=O)(=O)NC(=O)C1=C(N2CCCC2)COC1=O	-1%	14	10%	1%	0%	-2%
O=S(=O)(Nc1cc(C(F)(F)F)ccc1N1CCOCC1)c1ccc2ccccc2c1	?	?	16µM*	-22%	-20%	?
O=[N+]([O-])c1cc([N+](=O)[O-])c(N2CCOCC2)cc1NCc1ccccc1	18µM*	28	8.2µM*	-4%	-25%	?
CC1CCCCC1NC(=O)/C(C#N)=C/c1ccc(F)c(F)c1 (stereo unspecified)	-9%	-8	-10%	9%	3%	11%
